Data on 8 compounds can be found in PubChem BioAssay AID2284349 (EPA ToxCast).

Records with an inconclusive call do not appear. The source made the active and inactive calls. Rule for the calls: active = hit-call score of the fitted dose curve at least 0.9, where 1 is the maximum; inconclusive = response in the unintended direction; inactive = score below 0.9.

For the experiment, the target named is frog Peroxisome Proliferator-activated Receptor-gamma (PPARg), pparg (gene 397769) (UniProt P37234). Nature of the experiment: ATG_frPPARg_EcoTox2: Attagene TRANS-FACTORIAL EcoTox-2 HepG2 Assay for frog Peroxisome Proliferator-activated Receptor-gamma (PPARg). The protocol: ATG_EcoTox2 is a cell-based, multiplexed assay created by modifying the existing Attagene TRANS-FACTORIAL system to include a panel of nuclear receptors from some or all the following species: human (Homo sapiens), african clawed frog (Xenopus laevis), rainbow trout (Oncorhynchus mykiss), japanese medaka (Oryzias latipes), and zebrafish (Danio rerio). The ECOTOX2-FACTORIAL format uses HepG2, a human liver cell line, with measurements taken at 24 hours after chemical dosing in a 24-well plate. ATG_frPPARg_EcoTox2 is one of 29 assay components calculated in the ATG_EcoTox2 assay. It is designed to make measurements of mRNA induction, a form of inducible reporter, as detected with fluorescence intensity signals by Reverse transcription polymerase chain reaction (RT-PCR) and Capillary electrophoresis technology.The assay endpoint ATG_frPPARg_EcoTox2 was analyzed in the positive analysis fitting direction relative to DMSO as the negative control and baseline of activity. Using a type of inducible reporter, measures of mRNA for gain-of-signal activity can be used to understand the reporter gene at the transcription factor-level as they relate to the gene PPARg. Furthermore, this assay endpoint can be referred to as a primary readout, because this assay has produced multiple assay endpoints where this one serves a reporter gene function. To generalize the intended target to other relatable targets, this assay endpoint is annotated to the nuclear receptor intended target family, where the subfamily is non-steroidal.
Chain of frog Peroxisome Proliferator-activated Receptor-gamma (PPARg), pparg (gene 397769) (P37234 whole entry, looked up): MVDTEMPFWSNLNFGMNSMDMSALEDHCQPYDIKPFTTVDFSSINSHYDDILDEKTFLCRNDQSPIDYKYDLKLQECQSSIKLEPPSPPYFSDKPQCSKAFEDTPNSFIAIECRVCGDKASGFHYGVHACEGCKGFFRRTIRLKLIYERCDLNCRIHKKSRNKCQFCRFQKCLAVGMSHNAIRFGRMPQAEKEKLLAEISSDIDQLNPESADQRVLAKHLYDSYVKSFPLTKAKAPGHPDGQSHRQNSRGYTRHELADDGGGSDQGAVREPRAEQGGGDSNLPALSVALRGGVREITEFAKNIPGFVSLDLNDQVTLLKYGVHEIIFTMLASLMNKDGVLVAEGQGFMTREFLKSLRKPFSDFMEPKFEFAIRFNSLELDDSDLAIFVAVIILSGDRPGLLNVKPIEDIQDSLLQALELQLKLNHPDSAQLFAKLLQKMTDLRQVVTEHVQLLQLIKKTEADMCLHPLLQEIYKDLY
Human liver HepG2 cells are transiently transfected with multiple reporter transcription units (MRTUs) in 6-well plates using FuGene 6 reagent (Roche; 3 ml FuGene/1 mg DNA). The MRTU constructs are regulated by a cis-regulating element (promoter). Each RTU expresses a GAL4-UAS that regulates the transcription of a nearby target reporter gene sequence. A major difference between the CIS and TRANS system is that in CIS activities of endogenous TFs are measured, whereas the TRANS assay evaluates changes in activities of exogenous, chimeric NR-Gal4 proteins. […] At the end of 24 hour incubation, total RNA was isolated using TriZol reagent (Invitrogen). The isolated RNA is then reverse-transcribed using oligo(dT) primer and Mo-MLV reverse transcriptase (Invitrogen) with DNAse I (Ambion) treatment for 30 min. The one-tenth of the produced cDNA was amplified by PCR using Taq DNA polymerase (Invitrogen) and two reporter sequence-specific primers. The PCR products were fluorescently labeled by primer extension with 6-arboxyfluorescein (6-FAM) 5'-labeled reporter sequence-specific primer (2 min at 95 C, 20 s at 68 C and 10 min at 72 C) and these products were digested with 5U of HpaI (New England Biolabs) for 2h at 37 C. The fragments were purified using Qiaquick PCR columns (Qiagen), analyzed on an ABI 3130xL genetic analyzer (Applied Biosystems) with peak positions identified by using a set of X-rhodamine (ROX)-labeled MapMarker1000 molecular weight standards (BioVentures). The raw capillary electrophoresis data was processed using Attagraph software (Attagene).
As to `CC(c1cc2ccccc2s1)N(O)C(N)=O` (stereo not drawn), the compound was classed as inactive.

For the compound `C[C@@H]1C[C@H]2[C@@H]3CCC4=CC(=O)C=C[C@]4(C)[C@@]3(F)[C@@H](O)C[C@]2(C)[C@@]1(O)C(=O)COP(=O)(O)O`, the result was inactive.

Take `CC(C)(Oc1ccc(Cl)cc1)C(=O)O`: the outcome was inactive.

Take `CC(C)OC(=O)C(C)(C)Oc1ccc(C(=O)c2ccc(Cl)cc2)cc1`: the outcome was inactive.

For `Cc1cccc(Nc2cc(Cl)nc(SCC(=O)O)n2)c1C`, the result was inactive.

As to `Cc1ccc(C)c(OCCCC(C)(C)C(=O)O)c1`, the compound was called inactive.

As to `C=C(c1ccc(C(=O)O)cc1)c1cc2c(cc1C)C(C)(C)CCC2(C)C`, the compound was classed as inactive.

With `CC(C)(Oc1ccc(CCNC(=O)c2ccc(Cl)cc2)cc1)C(=O)O`, the compound was classed as inactive.
